Where “and” joins values, the source holds several entries; their conditions need not be identical. Equal entries are not always repeated. The whole screen tested about 5,500 compounds, of which about 2,000 (36%) were called active. Another 18% or so got no clear call; they are omitted. Rule as the data show it: active = normalized growth mostly below about 0.91 (no sharp cut-off); inconclusive = no clear call, values can overlap the other calls; inactive = mostly above about 0.92. The list shows a part of the results.
Assay: chemical genetic growth profiling, strain panel (AID 1159580);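 also: tested at 20 µM; growth read once vehicle control cultures reached saturation at 30 °C; 1 = growth at the plate median or of vehicle wells; lower values mean less growth of the strain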
Details: growth OD

Measured: normalized growth

O=C1NCC2(CCN(CCc3ccccc3)CC2)O1
inactive: S. cerevisiae deletion strains, locus YKL009W, strain mrt4, hits give low values 0.986 | S. cerevisiae deletion strains, locus YKL068W, hits give low values 0.995 | S. cerevisiae deletion strains, locus YKL085W, strain MDH1 (second series), hits give low values 0.995 | S. cerevisiae deletion strains, locus YKL085W, strain MDH1, hits give low values 0.995 | S. cerevisiae deletion strains, locus YKL160W, strain elf1, hits give low values 0.97 | S. cerevisiae deletion strains, locus YKL190W, strain CNB1, hits give low values 1 | S. cerevisiae deletion strains, locus YKR001C, strain vps1, hits give low values 0.999 | S. cerevisiae deletion strains, locus YKR026C, strain gcn3, hits give low values 0.939 | S. cerevisiae deletion strains, locus YKR091W, strain srl3, hits give low values 1.01 | S. cerevisiae deletion strains, locus YLL001W, strain dnm1, hits give low values 0.945 | S. cerevisiae deletion strains, locus YLL026W, hits give low values 1 | S. cerevisiae deletion strains, locus YLL041C, strain sdh2, hits give low values 0.999 | S. cerevisiae deletion strains, locus YLR027C, strain aat2, hits give low values 0.995 | S. cerevisiae deletion strains, locus YLR039C, strain RIC1, hits give low values 1 | S. cerevisiae deletion strains, locus YLR058C, strain SHM2, hits give low values 1.01 | S. cerevisiae deletion strains, locus YLR102C, strain apc9, hits give low values 0.999 | S. cerevisiae deletion strains, locus YLR113W, strain HOG1, hits give low values 0.964 | S. cerevisiae deletion strains, locus YLR221C, strain rsa3, hits give low values 1 | S. cerevisiae deletion strains, locus YLR258W, strain gsy2, hits give low values 1 | S. cerevisiae deletion strains, locus YLR262C, strain YPT6 (second series), hits give low values 0.981 | S. cerevisiae deletion strains, locus YLR262C, strain YPT6, hits give low values 0.968 | S. cerevisiae deletion strains, locus YLR268W, strain sec22, hits give low values 1.04 | S. cerevisiae deletion strains, locus YLR320W, strain mms22, hits give low values 1.02 | S. cerevisiae deletion strains, locus YLR330W, strain CHS5, hits give low values 1.01 | S. cerevisiae deletion strains, locus YLR342W, strain FKS1 (second series), hits give low values 1.01 | S. cerevisiae deletion strains, locus YLR342W, strain FKS1, hits give low values 0.994 | S. cerevisiae deletion strains, locus YLR357W, strain rsc2, hits give low values 0.981 | S. cerevisiae deletion strains, locus YLR370C, strain arc18, hits give low values 0.989 | S. cerevisiae deletion strains, locus YLR371W, strain rom2, hits give low values 1.01 | S. cerevisiae deletion strains, locus YLR384C, strain iki3, hits give low values 0.988 | S. cerevisiae deletion strains, locus YLR418C, strain cdc73, hits give low values 0.981 | S. cerevisiae deletion strains, locus YML016C, strain PPZ1, hits give low values 1 | S. cerevisiae deletion strains, locus YML032C, strain rad52, hits give low values 1.02 | S. cerevisiae deletion strains, locus YML120C, strain ndi1, hits give low values 0.984 | S. cerevisiae deletion strains, locus YML124C, strain tub3, hits give low values 0.996 | S. cerevisiae deletion strains, locus YMR058W, strain fet3, hits give low values 0.979 | S. cerevisiae deletion strains, locus YMR078C, strain ctf18, hits give low values 1 | S. cerevisiae deletion strains, locus YMR125W, strain sto1, hits give low values 0.97 | S. cerevisiae deletion strains, locus YMR129W, hits give low values 0.98 | S. cerevisiae deletion strains, locus YMR205C, strain PFK2, hits give low values 1.01 | S. cerevisiae deletion strains, locus YMR223W, strain ubp8, hits give low values 0.978 | S. cerevisiae deletion strains, locus YMR231W, strain pep5, hits give low values 0.994 | S. cerevisiae deletion strains, locus YMR263W, strain SAP30, hits give low values 1.02 and 1 | S. cerevisiae deletion strains, locus YMR307W, strain GAS1, hits give low values 0.884 | S. cerevisiae deletion strains, locus YNL067W, strain RPL9B, hits give low values 1.02 | S. cerevisiae deletion strains, locus YNL071W, strain lat1, hits give low values 1.01 | S. cerevisiae deletion strains, locus YNL128W, strain TEP1, hits give low values 1.02 | S. cerevisiae deletion strains, locus YNL153C, strain GIM3, hits give low values 1.02 and 1.04 | S. cerevisiae deletion strains, locus YNL175C, strain NOP13, hits give low values 1.01 | S. cerevisiae deletion strains, locus YNL183C, strain NPR1, hits give low values 0.904 | S. cerevisiae deletion strains, locus YNL197C, strain WHI3, hits give low values 0.992 | S. cerevisiae deletion strains, locus YNL209W, strain ssb2, hits give low values 0.998 | S. cerevisiae deletion strains, locus YNL224C, strain SQS1, hits give low values 0.995 | S. cerevisiae deletion strains, locus YNL233W, strain BNI4, hits give low values 1.02 | S. cerevisiae deletion strains, locus YNL248C, strain rpa49, hits give low values 1.01 | S. cerevisiae deletion strains, locus YNL250W, strain rad50, hits give low values 1 | S. cerevisiae deletion strains, locus YNL271C, strain bni1, hits give low values 1.01 | S. cerevisiae deletion strains, locus YNL298W, strain CLA4, hits give low values 0.989 | S. cerevisiae deletion strains, locus YNL307C, strain MCK1, hits give low values 1.01 | S. cerevisiae deletion strains, locus YNL322C, strain KRE1 (second series), hits give low values 0.999 | S. cerevisiae deletion strains, locus YNL322C, strain KRE1, hits give low values 1 and 1.01 | S. cerevisiae deletion strains, locus YNR049C, strain mso1, hits give low values 0.987 | S. cerevisiae deletion strains, locus YNR052C, strain pop2, hits give low values 1 | S. cerevisiae deletion strains, locus YOL006C, strain TOP1, hits give low values 1.07 | S. cerevisiae deletion strains, locus YOL012C, strain htz1 0.911 | S. cerevisiae deletion strains, locus YOL147C, strain pex11, hits give low values 0.996 | S. cerevisiae deletion strains, locus YOR001W, strain rrp6, hits give low values 0.985 | S. cerevisiae deletion strains, locus YOR061W, strain CKA2, hits give low values 1.01 | S. cerevisiae deletion strains, locus YOR069W, strain VPS5, hits give low values 0.99 | S. cerevisiae deletion strains, locus YOR070C, strain gyp1, hits give low values 1 | S. cerevisiae deletion strains, locus YOR080W, strain dia2, hits give low values 0.988 | S. cerevisiae deletion strains, locus YOR083W, strain WHI5 (second series), hits give low values 1 | S. cerevisiae deletion strains, locus YOR083W, strain WHI5, hits give low values 0.988 | S. cerevisiae deletion strains, locus YOR106W, strain vam3, hits give low values 0.979 | S. cerevisiae deletion strains, locus YOR136W, strain idh2, hits give low values 0.988 | S. cerevisiae deletion strains, locus YOR144C, strain elg1, hits give low values 1 | S. cerevisiae deletion strains, locus YOR184W, strain ser1, hits give low values 0.993 | S. cerevisiae deletion strains, locus YOR231W, strain MKK1, hits give low values 0.979 | S. cerevisiae deletion strains, locus YOR265W, strain rbl2, hits give low values 0.999 | S. cerevisiae deletion strains, locus YOR270C, strain vph1, hits give low values 0.975 | S. cerevisiae deletion strains, locus YOR290C, strain snf2, hits give low values 1 | S. cerevisiae deletion strains, locus YOR316C, strain cot1, hits give low values 0.999 | S. cerevisiae deletion strains, locus YPL051W, strain arl3, hits give low values 0.995 | S. cerevisiae deletion strains, locus YPL055C, strain LGE1, hits give low values 0.993 and 1 | S. cerevisiae deletion strains, locus YPL078C, strain atp4, hits give low values 0.991 | S. cerevisiae deletion strains, locus YPL106C, strain sse1, hits give low values 1 | S. cerevisiae deletion strains, locus YPL240C, strain hsp82, hits give low values 0.986 | S. cerevisiae deletion strains, locus YPL241C, strain CIN2, hits give low values 1.01 | S. cerevisiae deletion strains, locus YPL256C, strain CLN2, hits give low values 0.986 | S. cerevisiae deletion strains, locus YPR119W, strain clb2, hits give low values 1 | S. cerevisiae deletion strains, locus YPR141C, strain kar3, hits give low values 0.997 | S. cerevisiae deletion strains, locus YPR163C, strain tif3, hits give low values 1.01 | S. cerevisiae deletion strains, locus YPR167C, strain met16, hits give low values 1 | S. cerevisiae deletion strains, strain wtn01, hits give low values 0.997 | S. cerevisiae strains, strain wild type, hits give low values 1.01

Source: PubChem BioAssay AID1159580 (chemical genetic matrix, 2015)
